Assay results taken from the supplement of paper PMC9942566.
± gives the standard deviation of the averaged measurements.

Tested on: Serratia marcescens K904 PosmB-luxCDABE reporter (pMQ747)
Test: PosmB-lux reporter fold induction (RLU/OD600 relative to no-compound control), highest over Biolog concentrations; higher = stronger Rcs reporter activation
Conditions: wild type K904; 4 h
Procedure: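 Serratia marcescens K904 (wild type) or its isogenic ΔrcsB mutant, carrying the Rcs-dependent PosmB-luxCDABE reporter plasmid pMQ747, was grown in LB at OD600 0.1 in Biolog Phenotype MicroArray plates PM11-20 for 4 h at 30-32°C. Each compound is present at 3-4 proprietary concentrations (not stated); per the Fig. S1 legend the value given is the highest fold over those wells. Three independent trials.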

Point of comparison: `O=C1CN(/N=C/c2ccc([N+](=O)[O-])o2)C(=O)N1` [Nitrofurantoin] (Biolog plate: PM14, well positions: E5-8), “PosmB-lux reporter fold induction” value 2.33 ± 0.28. Against it:
- Nc1ccc(S(=O)(=O)Nc2nccs2)cc1 [Sulfathiazole] (Biolog plate: PM12, well positions: F5-8) — lower, 1.88 ± 0.029
- CC1=CC(=O)c2ccccc2C1=O [Menadione] (Biolog plate: PM15, well positions: G9-12) — higher, 3.74 ± 0.73
- CCC[C@@H]1C[C@@H](C(=O)N[C@@H]([C@H]2O[C@H](SC)[C@H](O)[C@@H](O)[C@H]2O)[C@@H](C)O)N(C)C1 [Lincomycin] (Biolog plate: PM11, well positions: A9-12) — lower, 1.16 ± 0.14
- CC(CN1c2ccccc2Sc2ccccc21)N(C)C (stereo not given) [Promethazine] (Biolog plate: PM14, well positions: H5-8) — higher, 4.68 ± 1.8
